In PubChem BioAssay:
The source made the active and inactive calls.

What was measured:
Albumin (Bos taurus) = Albumin (Bos taurus) (UniProt P02769); assay: compounds binding labelled BSA control protein – biochemical, small-molecule microarray, Alexa647 label, 635/667 nm fluorescence, artefact control for SMM control protein annotation, profiling panel (AID 1118); conditions: BSA-A647 binding, fluorescence 635 nm, higher = more signal;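 note: score merges 667 nm emission intensity and signal-to-noise per printed compound spot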
Sequence of Albumin (Bos taurus) (P02769 whole entry, looked up): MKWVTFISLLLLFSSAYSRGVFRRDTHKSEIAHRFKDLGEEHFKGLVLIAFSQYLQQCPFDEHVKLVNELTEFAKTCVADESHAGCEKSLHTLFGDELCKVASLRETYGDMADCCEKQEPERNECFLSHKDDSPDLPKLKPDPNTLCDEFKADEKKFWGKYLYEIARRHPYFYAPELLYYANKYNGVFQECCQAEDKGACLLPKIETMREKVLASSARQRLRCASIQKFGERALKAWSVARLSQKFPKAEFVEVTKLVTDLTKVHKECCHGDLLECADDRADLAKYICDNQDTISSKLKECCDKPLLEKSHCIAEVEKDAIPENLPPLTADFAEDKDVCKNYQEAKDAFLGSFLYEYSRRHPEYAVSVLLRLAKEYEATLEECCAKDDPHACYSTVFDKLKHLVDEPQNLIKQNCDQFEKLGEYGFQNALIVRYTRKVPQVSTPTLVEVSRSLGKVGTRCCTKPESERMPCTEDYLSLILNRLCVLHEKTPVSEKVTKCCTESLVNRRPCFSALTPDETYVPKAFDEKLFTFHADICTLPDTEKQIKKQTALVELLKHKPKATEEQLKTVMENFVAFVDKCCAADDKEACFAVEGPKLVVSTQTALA

[1] = probe aXIP binding to arrayed compounds – biochemical, NeuroSMM set, 635/667 nm fluorescence, primary screen (AID 1119); conditions: small-molecule microarray, higher = more signal, called active from +8 up or from −8 down;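 note: probe is the protein aXip251-270 applied at 1 µg/mL to compound-printed slides; binding of probe to printed compounds measured as 667 nm fluorescence plus signal to noise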
[2] = probe aNOTCH3 binding on compound microarray – biochemical, small-molecule microarray, 635/667 nm fluorescence, primary screen (AID 1120); conditions: higher = more signal;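 note: probe is a biotin-tagged antibody raised against NOTCH3 rather than NOTCH3 protein; score merges spot fluorescence near 667 nm with spot signal to noise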
[3] = probe aNOTCH2 binding on compound microarray – biochemical, small-molecule microarray, 635/667 nm fluorescence, primary screen (AID 1121); conditions: higher = more signal;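 note: score merges feature fluorescence read at 667 nm with its signal to noise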
[4] = molecular target: Carbonic anhydrase 2 (Homo sapiens) (UniProt P00918); assay: compounds binding carbonic anhydrase 2 – biochemical, small-molecule microarray, Alexa647-labelled CAII, profiling panel (AID 1122); conditions: CAII-A647 binding fluorescence, higher = more signal
[5] = COS7 lysate on small-molecule microarray, probe aHis, 635 nm (AID 1123); conditions: COS7 cell lysate, fluorescence, higher = more signal;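 note: z-score combines 667nm fluorescence intensity with signal-to-noise per printed compound spot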
[6] = probe aLAP1 signal on lysate-treated microarray – cell lysate, small-molecule microarray, COS7 lysate, primary screen (AID 1124); conditions: probe aLAP1, fluorescence, higher = more signal;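 note: lysate comes from COS7 cells expressing LAP1 and is applied at 0.3 µg/mL; score merges spot fluorescence near 667 nm with signal-to-noise over triplicate slides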
Sam68 (KHDRBS1) = assay: compounds binding KHDRBS1 protein – biochemical, small-molecule microarray, 635 nm fluorescence, primary screen (AID 1125); conditions: higher = more signal;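 note: score merges 667 nm channel intensity with signal to noise over triplicate slides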
[7] = system: Chordin-like protein 2 (CHRDL2); assay: compounds binding chordin-like 2 – biochemical, small-molecule microarray, 635 nm fluorescence, primary screen (AID 1126); conditions: fluorescence 635 nm, higher = more signal;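 note: printed compound slides probed with Chrdl2 protein at 4 µg/mL for 1 h at 4 C; score merges 667 nm emission intensity with signal to noise over three replicate slides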
[8] = molecular target: Concanavalin-A (Canavalia ensiformis) (UniProt P02866); assay: compounds binding concanavalin A lectin – biochemical, small-molecule microarray, Alexa647 label, 635 nm, artefact control for SMM control protein annotation, primary screen (AID 1127); conditions: ConA-A647 binding fluorescence, higher = more signal;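 note: z combines 667 nm emission intensity with signal-to-noise across three replicate slides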
Sequence of Concanavalin-A (Canavalia ensiformis) (P02866 whole entry, looked up): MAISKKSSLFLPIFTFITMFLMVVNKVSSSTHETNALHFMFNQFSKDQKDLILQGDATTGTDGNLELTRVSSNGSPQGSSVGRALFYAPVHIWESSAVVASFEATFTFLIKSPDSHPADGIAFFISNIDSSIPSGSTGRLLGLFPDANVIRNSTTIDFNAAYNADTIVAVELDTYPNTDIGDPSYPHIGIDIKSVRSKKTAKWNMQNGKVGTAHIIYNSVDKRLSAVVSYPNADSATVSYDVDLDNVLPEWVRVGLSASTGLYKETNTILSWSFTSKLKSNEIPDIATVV

[9] = compounds binding Alexa647 anti-His antibody – biochemical, small-molecule microarray, 635 nm fluorescence, artefact control for SMM control protein annotation, primary screen (AID 1128); conditions: higher = more signal;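 note: score merges feature fluorescence with signal-to-noise for each printed compound spot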
[10] = system: Human papillomavirus type 1a E7 protein (residues 1-88); assay: HPV1a E7 small-molecule binders, primary screen, biochemical, small-molecule microarray, residues 1-88, 635 nm (AID 1129); conditions: small-molecule microarray binding, fluorescence 635 nm; higher = more signal
[11] = molecular target: Focal adhesion kinase 1 (Homo sapiens) (UniProt Q05397); assay: PTK2 protein binding on printed compound slides – biochemical, small-molecule microarray, 635/667 nm fluorescence, BSA, DTT, primary screen (AID 1130); conditions: 635 nm fluorescence, higher = more signal;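 note: composite of spot emission at 667 nm and signal to noise over triplicate slides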
Sequence of Focal adhesion kinase 1 (Homo sapiens) (Q05397 whole entry, looked up): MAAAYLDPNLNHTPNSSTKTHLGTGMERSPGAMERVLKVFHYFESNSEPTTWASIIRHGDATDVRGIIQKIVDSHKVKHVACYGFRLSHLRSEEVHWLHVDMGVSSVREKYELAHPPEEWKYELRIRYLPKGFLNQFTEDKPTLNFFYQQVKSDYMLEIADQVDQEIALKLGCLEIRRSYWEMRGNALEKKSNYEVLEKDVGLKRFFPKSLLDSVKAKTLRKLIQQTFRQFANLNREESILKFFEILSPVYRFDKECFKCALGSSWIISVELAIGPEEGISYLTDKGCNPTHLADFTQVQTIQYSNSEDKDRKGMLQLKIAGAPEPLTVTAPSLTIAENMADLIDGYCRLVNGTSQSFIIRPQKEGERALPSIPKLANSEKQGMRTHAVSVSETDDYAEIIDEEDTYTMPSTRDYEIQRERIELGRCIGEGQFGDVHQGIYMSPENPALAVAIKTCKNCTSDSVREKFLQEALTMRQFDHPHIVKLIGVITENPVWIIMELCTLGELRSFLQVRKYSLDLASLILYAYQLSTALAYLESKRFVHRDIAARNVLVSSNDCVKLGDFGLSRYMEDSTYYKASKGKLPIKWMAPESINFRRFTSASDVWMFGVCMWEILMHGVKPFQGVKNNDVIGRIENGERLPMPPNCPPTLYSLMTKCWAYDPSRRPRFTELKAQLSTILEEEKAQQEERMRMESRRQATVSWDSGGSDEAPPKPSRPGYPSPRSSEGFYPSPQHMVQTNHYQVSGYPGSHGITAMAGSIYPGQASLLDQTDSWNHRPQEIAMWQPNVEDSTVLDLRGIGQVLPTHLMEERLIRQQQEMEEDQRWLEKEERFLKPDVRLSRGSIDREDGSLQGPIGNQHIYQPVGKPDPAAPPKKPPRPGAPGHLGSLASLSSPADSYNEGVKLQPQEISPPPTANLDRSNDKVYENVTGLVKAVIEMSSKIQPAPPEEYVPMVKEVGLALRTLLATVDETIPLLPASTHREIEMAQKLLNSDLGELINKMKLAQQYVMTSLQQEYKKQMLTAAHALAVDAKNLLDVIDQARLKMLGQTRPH

[12] = system: Fibrinogen (Alexa647-labelled); assay: Alexa647-fibrinogen binding to printed small molecules – biochemical, small-molecule microarray, 635/667 nm fluorescence, artefact control for SMM control-protein annotation, profiling panel (AID 1131); conditions: fibrinogen-A647 binding fluorescence, higher = more signal;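 note: z-score merges 667 nm fluorescence with per-spot signal-to-noise over triplicate slides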
[13] = molecular target: Follistatin (Homo sapiens) (UniProt P19883); assay: FST protein binding to printed compounds – biochemical, small-molecule microarray, 635/667 nm fluorescence, primary screen (AID 1132); conditions: 635 nm fluorescence, higher = more signal
Sequence of Follistatin (Homo sapiens) (P19883 whole entry, looked up): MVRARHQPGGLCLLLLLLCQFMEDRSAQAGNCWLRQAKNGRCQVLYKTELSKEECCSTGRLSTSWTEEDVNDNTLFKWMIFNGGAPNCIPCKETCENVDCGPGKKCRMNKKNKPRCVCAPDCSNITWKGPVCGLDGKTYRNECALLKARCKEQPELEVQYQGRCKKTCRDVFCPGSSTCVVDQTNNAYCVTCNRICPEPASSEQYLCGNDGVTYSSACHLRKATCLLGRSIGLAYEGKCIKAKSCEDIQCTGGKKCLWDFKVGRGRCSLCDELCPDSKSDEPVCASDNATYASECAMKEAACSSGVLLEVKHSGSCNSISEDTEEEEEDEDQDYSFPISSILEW

[14] = molecular target: Fibroblast growth factor 2 (Homo sapiens) (UniProt P09038); assay: basic fibroblast growth factor binding to printed compounds – biochemical, small-molecule microarray, 635/667 nm fluorescence, primary screen (AID 1133); conditions: FGF2, fluorescence 635/667, higher = more signal
Sequence of Fibroblast growth factor 2 (Homo sapiens) (P09038 whole entry, looked up): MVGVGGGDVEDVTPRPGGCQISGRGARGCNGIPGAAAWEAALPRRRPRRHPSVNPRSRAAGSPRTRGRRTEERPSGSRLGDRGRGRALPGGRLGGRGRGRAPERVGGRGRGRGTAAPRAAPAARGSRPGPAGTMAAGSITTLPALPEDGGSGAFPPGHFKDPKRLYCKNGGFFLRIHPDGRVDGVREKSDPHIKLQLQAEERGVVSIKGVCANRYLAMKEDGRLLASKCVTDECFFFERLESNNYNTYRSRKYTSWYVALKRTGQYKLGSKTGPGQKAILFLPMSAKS

[15] = JC-1 mitochondrial potential readout, lung cancer cells – cell-based, A549, JC-1 fluorescence, basal, 24 h, 100 nL, profiling panel (AID 1138); conditions: higher = more signal;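 note: A549 lung adenocarcinoma cells under basal conditions with no added stimulus; test concentration not given here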
Lefty1 = Lefty1 protein binding to printed compounds – biochemical, small-molecule microarray, 635/667 nm fluorescence, primary screen (AID 1139); conditions: fluorescence 635/667, higher = more signal
[16] = system: wheat germ agglutinin (Triticum aestivum), Alexa647-labelled; assay: Alexa647-WGA lectin binding to printed small molecules – biochemical, small-molecule microarray, 635/667 nm fluorescence, artefact control for SMM control-protein annotation, profiling panel (AID 1140); conditions: WGA-A647 binding, 635 nm fluorescence, higher = more signal;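 note: score merges 667 nm feature emission with signal to noise over triplicate slides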
[17] = molecular target: Luciferin 4-monooxygenase (Photinus pyralis) (UniProt P08659); assay: inhibition of purified Photinus pyralis luciferase – biochemical, luminescence, purified enzyme, 2006 set, primary screen (AID 1141); conditions: purified firefly luciferase, SteadyGlo luminescence, 30 min; higher = more signal, called active from +8 up or from −8 down;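 note: cell-free assay with purified firefly luciferase at 100 ng per well in PBS; test concentration not given here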
Sequence of Luciferin 4-monooxygenase (Photinus pyralis) (P08659 whole entry, looked up): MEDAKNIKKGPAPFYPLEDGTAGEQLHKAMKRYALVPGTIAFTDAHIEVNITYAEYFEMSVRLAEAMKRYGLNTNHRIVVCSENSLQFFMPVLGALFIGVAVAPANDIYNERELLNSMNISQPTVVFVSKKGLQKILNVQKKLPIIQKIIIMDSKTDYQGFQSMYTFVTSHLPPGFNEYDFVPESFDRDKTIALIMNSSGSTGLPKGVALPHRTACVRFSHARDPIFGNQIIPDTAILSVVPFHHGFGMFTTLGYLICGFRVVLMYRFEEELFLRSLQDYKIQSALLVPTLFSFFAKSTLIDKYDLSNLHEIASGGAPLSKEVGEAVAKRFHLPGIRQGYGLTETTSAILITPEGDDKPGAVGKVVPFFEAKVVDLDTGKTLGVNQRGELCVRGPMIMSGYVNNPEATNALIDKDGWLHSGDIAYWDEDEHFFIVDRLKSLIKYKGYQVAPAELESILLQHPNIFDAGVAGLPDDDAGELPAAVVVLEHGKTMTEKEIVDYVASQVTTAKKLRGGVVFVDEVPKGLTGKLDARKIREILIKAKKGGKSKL

| Structure (SMILES) | composite z-score (Albumin (Bos taurus)) | composite Z-score [1] | composite z-score [2] | composite z-score [3] | composite z-score [4] | composite z-score [5] | composite z-score [6] | composite z-score (Sam68 (KHDRBS1)) | composite z-score [7] | composite z-score [8] | composite z-score [9] | composite z-score [10] | composite z-score [11] | composite z-score [12] | composite z-score [13] | composite z-score [14] | z-score [15] | composite z-score (Lefty1) | composite z-score [16] | z-score [17] |
| --- | --- | --- | --- | --- | --- | --- | --- | --- | --- | --- | --- | --- | --- | --- | --- | --- | --- | --- | --- | --- |
| O=C1O[C@@H](c2ccccc2)[C@@H](c2ccccc2)N2[C@@H](c3ccc(OCCO)cc3)[C@]3(C(=O)Nc4ccccc43)[C@@H](C(=O)O)[C@H]12 | -0.0883 | -0.24 (inactive) | 1.09 | 0.464 | 0.745 | 1.03 | 0.741 | 0.428 | -0.12 | 0.539 | 2.37 | 0.177 | -0.0546 | 0.679 | 0.197 | -0.406 | -0.75 | 0.044 | 0.125 | -1.43 (inactive) |
| [N-]=[N+]=NCc1ccccc1[C@H]1OC(c2ccc(OCCCO)cc2)=N[C@@]1(CCS(=O)(=O)c1ccccc1)C(=O)NCC(O)CO (stereo not given in full) | 0.567 | 0.652 (inactive) | 0.11 | 0.0697 | 0.736 | 3.48 | 1.04 | 1.06 | -0.0485 | 0.939 | 2.5 | 1.26 | 1.33 | 1.01 | 1.36 | 0.877 | -1.22 | -0.385 | 0.983 | -0.986 (inactive) |
| COC(=O)C1=CC(CCCO)=CC(C2CC2)N(C)C=C1C(=O)OC (stereo not given) | 1.04 | 0.856 (inactive) | -0.0108 | -0.0668 | 0.97 | 1.09 | 0.687 | 0.0065 | -0.761 | 0.0472 | -0.153 | -0.308 | 0.623 | -0.828 | -0.157 | -0.539 | 0.511 | -0.285 | 1.26 | 0.727 (inactive) |
| COc1ccc(-c2nc(-c3ccccc3)c3c(c2C)CO[Si]3(C(C)C)C(C)C)cn1 | -0.475 | 0.428 (inactive) | -0.126 | -0.0921 | 0.0924 | 0.583 | -0.209 | 0.152 | 0.151 | -0.209 | -0.479 | 0.081 | 0.268 | -0.579 | 0.16 | 0.639 | -0.0772 | 0.402 | 0.0463 | 0.431 (inactive) |
| C=C(/C(=C/C[C@@H](OC(C)=O)c1cccc(OCCO)c1)c1cc(C(=O)OC)ccc1OC)C(C)C | 0.805 | 0.142 (inactive) | -0.0014 | -0.177 | 0.447 | 0.206 | 0.0418 | 0.531 | 0.0865 | 0.574 | -0.422 | 0.238 | 0.543 | -0.75 | 1.12 | 1.39 | 0.834 | 1.16 | 0.743 | 0.0406 (inactive) |
